Experimental data published in PubChem BioAssay (Tox21).
The source made the active and inactive calls. Calls come from the whole dose curve; as a rule, active = well fitted activation curve with a large enough effect in the repeat runs; inconclusive = weak or mixed curves; inactive = flat fitted curve, though single readings scatter. Where a SMILES comes first, the peptide text is derived from it. [ ]: non-standard residue; d: D form. pGlu = O=C1CC[C@@H](C(=O)O)N1

experiment: A CellTox Green Cytotoxicity Assay to monitor cytotoxicity in HepG2 cells - 0 hour (AID 1224882); details: CellTox Green fluorescence; series mostly up to 76.8 µM; cytotoxicity: at the top concentration; note: nearly all actives have a fitted effect of over 35% in size
From the text: National Center for Advancing Translational Sciences [NCATS]
NIH Chemical Genomics Center [NCGC]
U.S. Environmental Protection Agency [EPA]
National Institutes of Environmental Health Sciences [NIEHS]
National Toxicology Program [NTP]
Cell-based models are critical for drug discovery. Determining the natural cytotoxic effects resulting from test compounds is an essential research activity. A CellTox Green Cytotoxicity Assay to monitor cytotoxicity in real time of continues cell culture during 40 hours of the compound treatment was used to screen Tox21 10K library compounds in HepG2 cells. CellTox Green Cytotoxicity Assay is a nonlytic, homogeneous, biofluorescent method to measure cytotoxicity in cell culture after experimental manipulation. The assay system uses a proprietary asymmetric cyanine dye that is excluded from viable cells but preferentially stains the dead cell's DNA. […] Viable cells produce no appreciable increases in fluorescence. Therefore, the fluorescence signal produced by the binding interaction with dead cell DNA is proportional to cytotoxicity.
The mixture of HepG2 cell suspension and reagents were dispensed at 600cells/6 ul/well in 1536-well tissue culture treated black solid bottom plates using a Multidrop dispenser. After the assay plates were incubated at a 37 C/5% CO2 incubator for 5 hours, 23 nL of compounds dissolved in DMSO, positive and negative controls was transferred to the assay plate by a pintool work station. The plates were incubated at 37 C for 40 hours. The fluorescence intensity were measured at 0h, 8h, 16h, 24h, 32h and 40h time points using ViewLux plate reader during compound treatment.
% is set by controls: 0 for no effect and ±100 for the full control effect.

Compound	cytotoxicity
CCOc1ccccc1OCC	0.383% (inactive)
COc1cc(C(=O)OC(COCCC(C)C)CN2CCOCC2)cc(OC)c1OC (stereo not given)	-7.81% [at 35.3 µM] (inactive)
OCCCCCO	-3.22% (inactive)
Cc1cc(C)c(N=Nc2c(O)c(S(=O)(=O)O)cc3cc(S(=O)(=O)O)ccc23)cc1C	2.93% [at 6.97 µM] (inactive)
O=Cc1cccc(Br)c1	3.94% (inactive)
CC(=O)c1ccc2ccccc2c1	15.6% (inactive)
CCNC(=O)[C@@H]1CCCN1C(=O)[C@H](CCCN=C(N)N)NC(=O)[C@H](CC(C)C)NC(=O)CNC(=O)[C@H](Cc1ccc(O)cc1)NC(=O)[C@H](CO)NC(=O)[C@H](Cc1c[nH]c2ccccc12)NC(=O)[C@H](Cc1cnc[nH]1)NC(=O)[C@@H]1CCC(=O)N1 ([pGlu]HWSYGLRP-NHEt)	-4.43% [at 35.3 µM] (inactive)
COc1c(N2CCNC(C)C2)c(F)cc2c(=O)c(C(=O)O)cn(C3CC3)c12 (stereo not given)	-2.95% [at 35.3 µM] (inactive)
Cc1ccnc(NS(=O)(=O)c2ccc(N)cc2)n1	1.08% [at 35.3 µM] (inactive)
CN1CCC(=C2c3ccccc3CCc3cccnc32)CC1	1.81% [at 35.3 µM] (inactive)
C[N+](C)(CCOc1ccccc1)Cc1cccs1	-3.78% [at 35.3 µM] (inactive)
CC(CO)(CO)[N+](=O)[O-]	1.07% (inactive)
C=C(C)C(=O)OCC(O)CO (stereo not given)	-4.4% [at 35.3 µM] (inactive)
Cc1ncc(COP(=O)(O)O)c(C=O)c1O	1.69% [at 35.3 µM] (inactive)
O=C(O)c1cc(C(=O)O)cc(C(=O)O)c1	-5.19% (inactive)
NC(CCC(=O)O)C(=O)O (stereo not given)	9.19% (inactive)
Cc1ccc(-c2ncc(Cl)cc2-c2ccc(S(C)(=O)=O)cc2)cn1	6% [at 35.3 µM] (inactive)
CN1CCN(c2cc3c(nn2)Oc2ccccc2N3C)CC1	0.041% [at 15.8 µM] (inactive)
NCCCC(N)(C(=O)O)C(F)F (stereo not given)	-11.3% [at 35.3 µM] (inactive)
FB(F)F	-13.2% (inactive)

Compound	cytotoxicity
OCCc1ccccn1	-3.3% (inactive)
COCCOC[C@H](CC1(C(=O)NC2CCC(C(=O)O)CC2)CCCC1)C(=O)Oc1ccc2c(c1)CCC2 (stereo not given in full)	4.74% (inactive)
CCCCCCC1CCC(=O)O1 (stereo not given)	-4.2% (inactive)
CC(=O)OCC(=O)[C@@]1(O)[C@H](C)C[C@H]2[C@@H]3CCC4=CC(=O)C=C[C@]4(C)[C@@]3(F)[C@@H](O)C[C@@]21C	2.41% [at 35.3 µM] (inactive)
CCCCN1C=CN(C)C1	-12.1% [at 15.8 µM] (inactive)
C[C@H]1C[C@H]2[C@@H]3CCC4=CC(=O)C=C[C@]4(C)[C@H]3C(=O)C[C@]2(C)[C@@]1(O)C(=O)CO	-0.356% [at 35.3 µM] (inactive)
Clc1cc(Cl)cc(Cl)c1	-3.63% (inactive)
CCC(C(=O)NC(=O)NC(C)=O)c1ccccc1 (stereo not given)	1.81% [at 35.3 µM] (inactive)
CCN[C@H]1C[C@H](C)S(=O)(=O)c2sc(S(N)(=O)=O)cc21	6.94% [at 35.3 µM] (inactive)
Cc1c(N)c(=O)n(-c2ccccc2)n1C	-3.28% [at 35.3 µM] (inactive)
CCCc1ncc(C[n+]2ccccc2C)c(N)n1	6.93% [at 35.3 µM] (inactive)
C1CCC2(CCCCO2)OC1	10.5% (inactive)
CO/N=C(\C(=O)N[C@@H]1C(=O)N2C(C(=O)O)=C(CSc3nc(=O)c(O)nn3C)CS[C@H]12)c1csc(N)n1	1.54% [at 35.3 µM] (inactive)
CNCCO	4.01% (inactive)
CCC1C(=O)OCC1Cc1cncn1C (stereo not given)	-10.8% [at 35.3 µM] (inactive)
CC1=C(C/C=C(\C)CCC[C@H](C)CCC[C@H](C)CCCC(C)C)C(=O)c2ccccc2C1=O	3.39% [at 35.3 µM] (inactive)
CCCCOC(=O)CCC(C)=O	-2.26% (inactive)
CC(C)C[C@@H](N)C(=O)O	-9.4% [at 15.8 µM] (inactive)
CC(C)NNC(=O)c1ccncc1	-1.21% [at 35.3 µM] (inactive)
CCCCS(=O)(=O)N[C@@H](Cc1ccc(OCCCCC2CCNCC2)cc1)C(=O)O	-12.6% [at 35.3 µM] (inactive)
